Reference: PubChem BioAssay (NCATS)
Several values for one entry are separate records, joined by “and”; a condition that tells them apart may be missing. Identical values can stand only once. Results filed as inconclusive are left out. More than one record can exist for a structure, and the calls need not agree. Activity calls are given as the source filed them. Unless noted, the call rests on the fitted dose curve; in most records, active means well fitted curve in either direction with a large enough effect (not every such curve was filed as active); inconclusive means small, poorly fitted or top-dose-only effect, or another doubt; inactive means flat fitted curve, though single readings scatter.

Assays:
[1] = AP1 Signaling Pathway (AID 357); conditions: ME-180 AP-1-bla reporter, EGF-induced, beta-lactamase ratio, 5 h;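 further: ME-180 reporter cells stimulated with EGF at its EC50 level; on the % scale 0 is the no-effect control and ±100 the full control effect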
In short: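 A ratiometric CCF4 readout (405 nm excitation; 460 and 530 nm emission) quantified AP-1-driven beta-lactamase in ME-180 cells after 5 h with compound and EC50 EGF; AC50 values were derived for activators and inhibitors.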

[2] = target: Cytochrome P450 1A2 (Homo sapiens) (UniProt P05177); assay: p450-cyp1a2 (AID 410; calls by dose curve; further: potency means the concentration at half of the fitted maximal effect;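 on activity change, negative = inhibition: -100% = full effect of reference inhibitor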); conditions: recombinant CYP1A2, luciferin-ME demethylation, luminescence; series mostly up to 25.6 µM
Sequence of Cytochrome P450 1A2 (Homo sapiens) (P05177 whole entry, looked up): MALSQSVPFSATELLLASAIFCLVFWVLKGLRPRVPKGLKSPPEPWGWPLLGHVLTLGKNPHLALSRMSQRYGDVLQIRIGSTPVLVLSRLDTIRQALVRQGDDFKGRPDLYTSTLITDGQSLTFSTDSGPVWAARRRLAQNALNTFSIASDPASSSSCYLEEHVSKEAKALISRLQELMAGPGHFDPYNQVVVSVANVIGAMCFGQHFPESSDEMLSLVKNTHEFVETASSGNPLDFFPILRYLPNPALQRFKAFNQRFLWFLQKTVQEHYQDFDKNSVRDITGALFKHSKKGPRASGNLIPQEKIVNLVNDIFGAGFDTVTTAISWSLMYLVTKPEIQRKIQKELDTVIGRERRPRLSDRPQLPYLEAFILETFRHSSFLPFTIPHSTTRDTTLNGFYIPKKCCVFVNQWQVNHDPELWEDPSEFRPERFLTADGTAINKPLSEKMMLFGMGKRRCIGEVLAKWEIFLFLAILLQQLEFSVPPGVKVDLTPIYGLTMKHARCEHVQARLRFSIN
In short: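 Human CYP1A2 (20nM) demethylated Luciferin-ME at its Km (100uM) in 100mM KPO4. After 10 min compound preincubation, NADPH regeneration ran the reaction 60 min at room temperature. Luciferin was read by luminescence, normalized to 57 uM furafylline.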

[3] = NFAT Signaling Pathway (AID 444); conditions: Jurkat NFAT-bla M1, carbachol, beta-lactamase ratio, 5 h;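 further: carbachol stimulus at about its EC50 of 1 µM final; on the % scale 0 is the no-effect control and ±100 the full control effect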
In short: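 Jurkat cells with NFAT-driven β-lactamase reporter and co-expressed M1 receptor, stimulated with carbachol (final 1 uM, ~EC50), compound titration, 5 h at 37 °C. CCF4 loaded 1 h at RT; 460/530 nm ratio gave %activity and AC50.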

[4] = Stat Signaling Pathway (AID 446); conditions: ME-180 (cervical carcinoma) SIE beta-lactamase reporter, IL-6 stimulated, 5 h;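 further: ME-180 cervical cancer cells given 40 pM IL-6 alongside compound; SIE-controlled beta-lactamase reporter measured as 460/530 nm FRET emission ratio; on the % scale 0 is the no-effect control and ±100 the full control effect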
In short: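 IL-6/STAT signaling read in ME-180 cells via an SIE beta-lactamase reporter. Stimulus was 40 pM IL-6 (its AC50) for 5 hrs, so both activation and inhibition register.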

[5] = target: Glucocorticoid receptor (Homo sapiens) (UniProt P04150); assay: GR-GFP Redistribution (AID 450;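 active means compounds whose dose series gives a full or clear partial fitted curve of increased nuclear translocation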; further: potency means the concentration at half of the fitted maximal effect); conditions: U2OS GR-GFP nuclear translocation, laser cytometry, 2 h
Sequence of Glucocorticoid receptor (Homo sapiens) (P04150 whole entry, looked up, the tested form may be a part): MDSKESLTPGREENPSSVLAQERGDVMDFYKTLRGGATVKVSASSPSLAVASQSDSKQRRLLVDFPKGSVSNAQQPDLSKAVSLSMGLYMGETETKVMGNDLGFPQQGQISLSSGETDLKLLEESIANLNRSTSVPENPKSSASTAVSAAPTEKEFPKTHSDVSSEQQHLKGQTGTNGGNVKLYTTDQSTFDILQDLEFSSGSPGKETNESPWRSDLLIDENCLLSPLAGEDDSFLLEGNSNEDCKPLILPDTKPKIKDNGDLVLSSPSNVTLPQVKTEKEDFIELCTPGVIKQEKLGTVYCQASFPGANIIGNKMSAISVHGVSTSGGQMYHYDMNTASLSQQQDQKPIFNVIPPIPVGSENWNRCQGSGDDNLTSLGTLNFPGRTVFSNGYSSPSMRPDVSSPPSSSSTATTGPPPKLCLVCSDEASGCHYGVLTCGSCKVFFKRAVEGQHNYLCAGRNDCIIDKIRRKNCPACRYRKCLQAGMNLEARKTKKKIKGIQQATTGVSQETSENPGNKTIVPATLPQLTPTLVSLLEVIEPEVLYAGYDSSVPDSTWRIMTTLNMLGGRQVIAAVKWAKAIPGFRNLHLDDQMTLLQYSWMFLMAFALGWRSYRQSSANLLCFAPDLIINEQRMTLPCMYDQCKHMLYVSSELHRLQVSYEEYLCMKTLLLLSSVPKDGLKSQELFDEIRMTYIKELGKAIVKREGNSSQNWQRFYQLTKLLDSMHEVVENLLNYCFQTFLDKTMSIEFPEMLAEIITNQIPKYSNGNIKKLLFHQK

[6] = target: Glucocorticoid receptor (Homo sapiens) (UniProt P04150); assay: GR-EFC Redistribution (AID 451; calls by dose curve; further: potency means the concentration at half of the fitted maximal effect); conditions: CHO-K1 GR-EFC translocation, beta-gal luminescence, 2 h
In short: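 CHO-K1 cells expressing nuclear EA and GR-ED fragments of b-gal; compounds titrated up to 46 uM final, 2 h at 37 C. GR nuclear translocation read as complemented b-gal luminescence after 1 h RT detection.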

[7] = target: Mitogen-activated protein kinase 10 (Mus musculus) (UniProt Q61831); assay: JNK3 AlphaScreen Assay (AID 530); conditions: JNK3 lysate, c-Jun phosphorylation; series mostly up to 57.1 µM;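 further: kinase came from lysate of stimulated human HepG2 cells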; further: potency means the concentration at half of the fitted maximal effect;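 on activity change, negative = inhibition: signal reports phosphorylation of biotinylated GST-cJun 1-79 at Ser73 with 10 µM ATP; on the % scale 0 is the no-effect control and ±100 the full control effect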
In short: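 qHTS format: compounds tested as titrations against IL-1beta/TNF-alpha-activated HepG2 lysate JNK3 with biotin-GST-cJun substrate and 10 uM ATP at room temperature. Loss of anti-phospho-cJun AlphaScreen signal indicates inhibition.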

[8] = target: 3',5'-cyclic-AMP phosphodiesterase 4B (Homo sapiens) (UniProt Q07343); assay: qHTS Assay for Inhibitors of PDE-IV (AID 607; active means well fitted activation curve with a large enough effect in the main read-out, with a control signal flat, not every such curve was filed as active; further: % of control where 0% means no effect); conditions: HEK293 ACTOne CNG channel cells, membrane potential fluorescence; series mostly up to 22.9 µM
Sequence of 3',5'-cyclic-AMP phosphodiesterase 4B (Homo sapiens) (Q07343 whole entry, looked up): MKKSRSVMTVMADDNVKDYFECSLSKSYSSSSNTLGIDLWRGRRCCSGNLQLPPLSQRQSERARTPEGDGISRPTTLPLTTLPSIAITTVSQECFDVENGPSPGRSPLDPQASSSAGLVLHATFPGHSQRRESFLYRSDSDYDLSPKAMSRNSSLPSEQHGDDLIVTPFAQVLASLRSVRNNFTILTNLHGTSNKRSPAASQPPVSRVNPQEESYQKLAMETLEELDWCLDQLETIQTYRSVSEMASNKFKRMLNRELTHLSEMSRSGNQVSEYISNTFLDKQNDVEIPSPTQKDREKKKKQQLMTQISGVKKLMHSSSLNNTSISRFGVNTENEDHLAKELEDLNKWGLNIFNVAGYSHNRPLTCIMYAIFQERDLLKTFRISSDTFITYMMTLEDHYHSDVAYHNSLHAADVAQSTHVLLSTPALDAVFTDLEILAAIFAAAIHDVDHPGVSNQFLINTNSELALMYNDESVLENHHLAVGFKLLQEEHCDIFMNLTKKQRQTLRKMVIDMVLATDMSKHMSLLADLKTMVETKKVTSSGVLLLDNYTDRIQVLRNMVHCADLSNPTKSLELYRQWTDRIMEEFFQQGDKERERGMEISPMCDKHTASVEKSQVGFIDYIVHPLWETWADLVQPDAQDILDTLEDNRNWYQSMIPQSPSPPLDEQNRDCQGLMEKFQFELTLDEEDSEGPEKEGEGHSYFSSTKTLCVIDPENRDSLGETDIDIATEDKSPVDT
In short: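 Live HEK293 cells with a modified cyclic nucleotide-gated (CNG) channel report intracellular cAMP via membrane-potential dye fluorescence (ex 535/em 590 nm). Endogenous PDE-IV was targeted. Compounds were tested at up to 22.9 uM final; RO 20-1724 100 uM served as control.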

[9] = Cell Viability - BJ (AID 421; calls by dose curve;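 further: potency means the concentration at half of the fitted maximal effect; cells exposed to compound for 40 hours at 37 °C before readout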); conditions: BJ fibroblast viability, qHTS
In short: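 Quantitative HTS: ATP depletion in BJ cells after 40 hr compound exposure in complete culture medium, detected with CellTiter-Glo; AC50 from standard Hill fits.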

[10] = Cell Viability - Jurkat (AID 426;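 active means dose-dependent loss of cell ATP signal giving a full or clear fitted curve, ranked by lower potency value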; further: potency means the concentration at half of the fitted maximal effect); conditions: qHTS
In short: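 Jurkat (clone E6-1, human T-cell leukemia) cells, 5000/well in complete medium, were exposed to compound for 40 hr at 37 °C. Viability was read as intracellular ATP by CellTiter-Glo luminescence; AC50 came from Hill fits of concentration-response data.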

[11] = Cell Viability - Hek293 (AID 427;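 active means compounds whose dose-response curve shows a full or clear partial loss of cell viability, called from curve shape rather than a numeric limit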;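 further: potency means the concentration at half of the fitted maximal effect; cells exposed to compound for 40 hours at 37 °C before reading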); conditions: qHTS
In short: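 AC50 values derive from Hill-modelled concentration-response of ATP-based luminescence, normalized between DMSO-only and 100 uM tamoxifen controls. Cells were exposed in complete culture medium for 40 hr at 37 °C before detection.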

[12] = Cell Viability - HepG2 (AID 433; calls by dose curve;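 further: potency means the concentration at half of the fitted maximal effect; potency for ATP loss meaning cytotoxicity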); conditions: qHTS
In short: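 Cytotoxicity read as ATP loss (CellTiter-Glo luminescence) after 40 hr compound exposure of HepG2, 1500 cells/well, 37 °C. AC50 by Hill equation; 0% set by DMSO, 100% inhibition by 100 uM tamoxifen.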

[13] = Cell Viability - N2a (AID 540; active means well fitted curve in the direction sought with a large enough effect; an effect the other way counts as inactive or inconclusive;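 further: plate controls were DMSO alone for no effect and tamoxifen control for full effect; nearly all actives have a fitted effect of over 45% in size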); conditions: N2a mouse neuroblastoma cell viability; activity change, negative = cytotoxicity: at 92.2 µM (top of the series)
In short: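 Mouse neuroblastoma N2a cells (1500/well) were preincubated 5 hr at 37 °C, then exposed to compounds for 40 hr at 37 °C in complete medium. Viability was read as intracellular ATP by CellTiter-Glo luminescence; AC50 from Hill fits.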

[14] = Cell Viability - NIH 3T3 (AID 541; active means well fitted curve in the direction sought with a large enough effect; an effect the other way counts as inactive or inconclusive;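 further: plate controls were DMSO alone for no effect and tamoxifen positive control for full effect; nearly all actives have a fitted effect of over 25% in size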); conditions: NIH 3T3 cell viability, qHTS; activity change, negative = cytotoxicity: at 92.2 µM (top of the series)
In short: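 NIH 3T3 mouse embryo fibroblasts (1000 cells/well) were plated in complete medium and treated with compound for 40 hr at 37 °C. Viability was read as intracellular ATP by CellTiter-Glo luminescence; AC50 values came from Hill-equation fits of concentration-response data.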

[15] = Cell Viability - HUV-EC-C (AID 542; active means well fitted curve in the direction sought with a large enough effect; an effect the other way counts as inactive or inconclusive; further: on the % scale 0 is the no-effect control and ±100 the full control effect; nearly all actives have a fitted effect of over 35% in size); conditions: HUV-EC-C endothelial cell viability, qHTS; series mostly up to 92.2 µM
In short: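 HUV-EC-C normal human vascular endothelial cells, 1000 cells/well, pre-incubated 5 hr at 37 °C, then exposed to compounds for 40 hr at 37 °C in complete medium. Viability measured as intracellular ATP by CellTiter-Glo luminescence; AC50 from Hill fits.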

[16] = Cell Viability - H-4-II-E (AID 543; active means well fitted curve in the direction sought with a large enough effect; an effect the other way counts as inactive or inconclusive; further: on the % scale 0 is the no-effect control and ±100 the full control effect; nearly all actives have a fitted effect of over 35% in size); conditions: H-4-II-E rat hepatoma viability; series mostly up to 92.2 µM
In short: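 Rat hepatoma H-4-II-E cells (1500/well) were plated, incubated 5 hr at 37 °C, then exposed to compounds for 40 hr at 37 °C. Cellular ATP was read by CellTiter-Glo luminescence; AC50 came from Hill-equation fits of concentration-response data.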

[17] = Cell Viability - SH-SY5Y (AID 544; active means well fitted curve in the direction sought with a large enough effect; an effect the other way counts as inactive or inconclusive;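 further: 0% = DMSO alone and -100% = 100 µM tamoxifen; nearly all actives have a fitted effect of over 55% in size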); conditions: SH-SY5Y neuroblastoma cell viability; series mostly up to 92.2 µM
In short: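 Human neuroblastoma SH-SY5Y cells (1500/well) in complete medium were exposed to compounds for 40 hr at 37 °C; intracellular ATP was then quantified by CellTiter-Glo luminescence after 20 min at room temperature. AC50 came from Hill-equation concentration-response fits.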

[18] = Cell Viability - Renal Proximal Tubule (AID 545; active means well fitted curve in the direction sought with a large enough effect; an effect the other way counts as inactive or inconclusive;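 further: 0% = DMSO only and -100% = 100 µM tamoxifen; nearly all actives have a fitted effect of over 40% in size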); conditions: renal proximal tubule cells viability, primary cells of rat origin; series mostly up to 91.7 µM
In short: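 Viability taken as intracellular ATP (CellTiter-Glo luminescence) after 40 hr, 37 °C compound treatment of primary proximal tubule cells from rat kidney, 1000 cells/well; Hill-equation fits of qHTS concentration-response data gave AC50.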

[19] = Cell Viability - Mesenchymal (AID 546; active means well fitted curve in the direction sought with a large enough effect; an effect the other way counts as inactive or inconclusive;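 further: cells exposed to compound for 40 hours before reading; 0% = DMSO only and -100% = 100 µM tamoxifen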); conditions: mesenchymal cells viability, qHTS; series mostly up to 91.7 µM
In short: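 Human kidney mesenchymal cells from normal renal glomeruli, 1000 cells/well, rested 5 hr at 37 °C, then treated 40 hr at 37 °C in complete medium. Cellular ATP read by CellTiter-Glo luminescence; AC50 from Hill-equation fits.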

C#CCN(C)Cc1ccccc1
inactive: activity change, negative = inhibition ([1]; at 17.2 µM (top of the series)) -4.72% and 6.12% | activity change, negative = inhibition ([1]; at 38 µM (top of the series)) 1.9% | Potency [2] | activity change, negative = inhibition ([3]; at 17.2 µM (top of the series)) 4.68% and -0.725% | activity change, negative = inhibition ([3]; at 38 µM (top of the series)) 4.11% | activity, negative = inhibition ([4]; at 17.2 µM (top of the series)) 8.61% and -2.46% | Potency [5] > 46 µM and > 20.6 µM | Potency [6] > 46 µM and > 20.6 µM | Potency [7] | outcome [8]

CC(C)C(=O)c1c(C(C)C)nn2ccccc12
active: Potency [2] 1.26 µM and 631 nM
inactive: activity change, negative = inhibition ([1]; at 38 µM (top of the series)) -2.6% | activity change, negative = inhibition ([3]; at 38 µM (top of the series)) -1.94% | Potency [7]

Nc1cc(=O)[nH]c(N)n1
inactive: activity change, negative = inhibition ([1]; at 38 µM (top of the series)) -5.58% | Potency [2] | activity change, negative = inhibition ([3]; at 38 µM (top of the series)) -0.946% | activity, negative = inhibition ([4]; at 38 µM (top of the series)) 1.02% | outcome [8]

Cc1cc2c(cc1S(N)(=O)=O)S(=O)(=O)CCC2
inactive: activity change, negative = inhibition ([1]; at 17.2 µM (top of the series)) 4.34% | Potency [2] | activity change, negative = inhibition ([3]; at 17.2 µM (top of the series)) 1.69% | activity, negative = inhibition ([4]; at 17.2 µM (top of the series)) -10.1% | Potency [5] > 20.6 µM | Potency [6] > 20.6 µM | Potency [7] | outcome [8]

C=Cc1c(C)c2cc3[nH]c(cc4nc(cc5nc(cc1[nH]2)C(C)=C5CCC(=O)O)C(CCC(=O)O)=C4C)c(C)c3C=C
inactive: activity change, negative = inhibition ([1]; at 38 µM (top of the series)) -5.02% | activity change, negative = inhibition ([3]; at 38 µM (top of the series)) 10.7% | Potency [5] > 46 µM | Potency [6] > 46 µM | outcome [8]
active: Potency [2] 6.31 µM | Potency [7] 0.398 µM [activator]

CC1=C(CC(=O)O)c2cc(F)ccc2/C1=C\c1ccc(S(C)(=O)=O)cc1
inactive: activity change, negative = inhibition ([1]; at 38 µM (top of the series)) 11.6% | activity change, negative = inhibition ([3]; at 38 µM (top of the series)) 13.8% | activity, negative = inhibition ([4]; at 38 µM (top of the series)) -25.4% | Potency [7] | outcome [8]
active: Potency [2] 12.6 µM

CC1(C)OC(=O)NC1=O
inactive: activity change, negative = inhibition ([1]; at 17.2 µM (top of the series)) 5.67% | Potency [2] | activity change, negative = inhibition ([3]; at 17.2 µM (top of the series)) -1.86% | activity, negative = inhibition ([4]; at 17.2 µM (top of the series)) 1.25% | Potency [5] > 20.6 µM | Potency [6] > 20.6 µM | Potency [7] | outcome [8]

NC(N)=NCCC[C@H](N)C(=O)O
inactive and 31.6 µM (active): Potency [2]
inactive: activity change, negative = inhibition ([1]; at 38 µM (top of the series)) -0.498% | activity change, negative = inhibition ([3]; at 38 µM (top of the series)) -0.248% | Potency [5] > 46 µM | Potency [6] > 46 µM | Potency [7] | outcome [8]

CC1(C)[C@@H]2CC[C@@]1(C)C(=O)C2
inactive: Potency [9] > 92 µM | Potency [10] > 92 µM | Potency [11] > 92 µM | Potency [12] > 92 µM | Potency [7] | activity change, negative = cytotoxicity [13] 2.78% | Potency [14] | Potency [15] | Potency [16] | Potency [17] | Potency [18] | outcome [19]
